Reference: PubChem BioAssay AID720519 (National Center for Advancing Translational Sciences (NCATS), 2013)
Results filed as inconclusive are left out. Calls of active or inactive are those of the source. The call rests on the fitted dose curve; in most records, active means well fitted activation curve with a large enough effect; inconclusive means small, poorly fitted or top-dose-only effect; inactive means flat fitted curve, though single readings scatter.

Assay: qHTS for Inhibitors of Cell Surface uPA Generation: Confirmatory Assay for Cherry-picked Compounds; on inhibition: 0% is about no effect
Conditions: cell surface uPA activity generation, qHTS confirmation; series mostly up to 115 µM; inhibition: at the top concentration
Summary of the method: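 RAW 264.7 cells at 4000/well, incubated overnight, then treated with compounds. After 24 h at 37 C, viability was read by ATPlite luminescence. An increase in signal indicates blocked uPA-dependent LF entry.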
Potency means the concentration at half of the fitted maximal effect.

| Compound | inhibition | Potency |
| --- | --- | --- |
| CN(CC(=O)NCc1ccco1)CC(=O)Nc1c(Cl)cccc1Cl | 0.0178% (inactive) | – |
| CSCC[C@H](NC(=O)[C@H](Cc1ccccc1)n1c(=O)[nH]c2ccccc2c1=O)C(=O)N1CCC[C@@H]1C(=O)O | -0.387% (inactive) | – |
| CC(C)c1ccc(C2/C(=C(\O)c3ccc4c(c3)OCCO4)C(=O)C(=O)N2CCN2CCOCC2)cc1 (stereo unspecified) | -0.762% (inactive) | – |
| O=C(NC1CCCC1)c1nc2c(nnn2Cc2ccccc2Cl)c(=O)[nH]1 | -2.2% (inactive) | – |
| O=C(N/N=C/c1cccs1)c1ccco1 | -2.33% (inactive) | – |
| CC(NC(=O)NC1CCCCC1)C(c1cccs1)N1CCN(C)CC1 (stereo unspecified) | 1.87% (inactive) | – |
| CCCCn1c(SCC(=O)Nc2cc(C(F)(F)F)ccc2Cl)nnc1C(CC)N(C)C (stereo unspecified) | – | 52.1 µM (active) |
| CC1(C)CC(=O)C([N+](=O)[O-])=C(NCCCC(=O)O)C1 | 1.47% (inactive) | – |
| CCC1=NN(C(=O)C(=O)Nc2ccc(OC)cc2)C(O)(C(F)(F)F)C1 (stereo unspecified) | -1.82% (inactive) | – |
| COc1ccc(Cl)cc1NC(=O)CSc1nc(=O)n(CCN(C)C)c2c1CCCC2 | -4.07% (inactive) | – |
| COc1cc(CNCc2ccc3c(c2)OCO3)c([N+](=O)[O-])cc1OC | -0.654% (inactive) | – |
| O=C(NNC(=O)c1ccc2ccccc2c1)Nc1ccc(F)cc1 | 3.61% (inactive) | – |
| OC(COc1ccc(Br)cc1)CN1CCN(c2ccccc2)CC1 (stereo unspecified) | -0.285% (inactive) | – |
| CCOC(=O)C1=C(CN2CCN(C(=O)c3ccco3)CC2)NC(=O)NC1c1ccccc1 (stereo unspecified) | -0.297% (inactive) | – |
| O=C(NCCOc1ccc(F)cc1)C1CCN(S(=O)(=O)c2ccccc2)CC1 | -1.56% (inactive) | – |
| CC1(c2cccc([N+](=O)[O-])c2)CC(C)(C)N(C(=O)c2ccccc2)c2ccccc21 (stereo unspecified) | -2% (inactive) | – |
